# Measured values as given in PubChem BioAssay (EPA / NIEHS).
# Inconclusive results are not listed. Active and inactive are the calls of the source. The calls were made as follows: active = hit-call score of the fitted dose curve at least 0.9, where 1 is the maximum; inconclusive = response in the unintended direction; inactive = score below 0.9.
# Key:
# [1] = ACEA_ER_AUC_viability: ACEA Biosciences xCELLigence Real-Time Cell Analysis on Estrogen Receptor Agonism for Viability (AID 2283782);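 also: continuous compound exposure with impedance area under curve over 80 h; hit means loss of impedance signal meaning reduced cell growth or viability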
# How it was run: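 T-47D human breast cells in phenol red-free RPMI1640 with 10% charcoal-stripped FBS were dosed with an 8-point 1:4 dilution series from 100 uM top final concentration, in duplicate. Impedance-based growth was followed for 80 h; AUC analysed versus DMSO.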
# [2] = ACEA_AR_antagonist_AUC_viability: ACEA Biosciences xCELLigence Real-Time Cell Analysis on Androgen Receptor Antagonism for Viability (AID 2283776);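 also: 22Rv1 human prostate cancer cells growing on impedance electrode plates; area under impedance growth curve at 80 h after dosing as viability; hits lower the growth signal relative to DMSO meaning cytotoxicity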
# How it was run: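 Viability endpoint from label-free cell-index monitoring: 22Rv1 cultures treated with an eight-point 1:4 dilution series starting at 100 uM final, AUC at 80 h fitted against DMSO.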
# AR (gene 367) [3] = target: AR (gene 367) (UniProt P10275); assay: ACEA_AR_antagonist_80hr: ACEA Biosciences xCELLigence Real-Time Cell Analysis on Androgen Receptor Antagonism for Proliferation (AID 2283787);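 also: hits lower the impedance growth signal relative to DMSO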
# How it was run: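 Impedance readout (RT-CES), 80 h post-dose; loss-of-signal vs DMSO baseline. 22Rv1 cells in assay medium. Compounds: 8-pt 1:4 series, max 100 uM final, up to 0.5% DMSO; n = 2.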
# AR (gene 367) [4] = target: AR (gene 367) (UniProt P10275); assay: ACEA_AR_agonist_80hr: ACEA Biosciences xCELLigence Real-Time Cell Analysis on Androgen Receptor Agonism for Proliferation (AID 2283783);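 also: hits increase impedance growth signal above DMSO baseline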
# How it was run: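 22Rv1 human prostate cancer cells were seeded after preconditioning in assay medium and monitored overnight, then dosed in an eight-point 1:4 dilution series from 100 uM (≤0.5% DMSO). Impedance-based growth was read at 80 h, gain-of-signal versus DMSO.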
# [5] = tested on: frog Estrogen Receptor (ESR2), gene 100174814; assay: ATG_frER2_XSP1: Attagene TRANS-FACTORIAL Multi-Species (XSP1) HepG2 Assay for frog Estrogen Receptor (ESR2) (AID 2283774)
# How it was run: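 HepG2 cells transiently transfected with GAL4-UAS multiplexed reporter units expressing chimeric NR-Gal4 proteins; reporter mRNA measured 24 h after dosing by RT-PCR, FAM labeling, HpaI digestion and capillary electrophoresis. Gain-of-signal relative to DMSO; 3 nM 6-alpha-fluorotestosterone present.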
# [6] = tested on: frog Estrogen Receptor (ESR1), gene 398734; assay: ATG_frER1_XSP1: Attagene TRANS-FACTORIAL Multi-Species (XSP1) HepG2 Assay for frog Estrogen Receptor (ESR1) (AID 2283777)
# How it was run: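 Read-out: fluorescent reporter mRNA via RT-PCR, HpaI digestion and capillary electrophoresis, after 24 h chemical exposure of transiently transfected human HepG2 cells expressing exogenous NR-Gal4 chimeras. DMSO served as baseline for positive-direction fitting.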
# [7] = tested on: zebrafish Estrogen Receptor (ESR2A), gene 317734; assay: ATG_zfER2a_XSP1: Attagene TRANS-FACTORIAL Multi-Species (XSP1) HepG2 Assay for zebrafish Estrogen Receptor (ESR2A) (AID 2283778)
# How it was run: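 HepG2 cells transiently transfected with multiplexed GAL4-UAS reporter units and chimeric NR-GAL4 receptors; 24 h compound exposure with 3 nM 6-alpha-fluorotestosterone present. Reporter mRNA quantified by RT-PCR and capillary electrophoresis, gain-of-signal fitted relative to DMSO.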
# [8] = target: chicken Estrogen Receptor (ESR1), ESR1 (gene 396099) (UniProt P06212); assay: ATG_chERa_XSP1: Attagene TRANS-FACTORIAL Multi-Species (XSP1) HepG2 Assay for chicken Estrogen Receptor (ESR1) (AID 2283779)
# How it was run: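 HepG2 cells transiently transfected with multiplexed GAL4-UAS reporter units expressing chimeric NR-Gal4 proteins; 3 nM 6-alpha-fluorotestosterone present. Reporter mRNA measured 24 h after dosing by RT-PCR, FAM labelling, HpaI digest and capillary electrophoresis; gain of signal versus DMSO.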
# [9] = target: Estrogen receptor (Homo sapiens) (UniProt P03372); assay: ATG_hERa_XSP1: Attagene TRANS-FACTORIAL Multi-Species (XSP1) HepG2 Assay for human Estrogen Receptor (ESR1) (AID 2283780)
# How it was run: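 HepG2 cells transiently transfected with GAL4-UAS reporter units and chimeric NR-Gal4 constructs; 24 h after dosing, reporter mRNA quantified by RT-PCR and capillary electrophoresis. Medium contained 3 nM 6-alpha-fluorotestosterone; activity fitted as gain-of-signal versus DMSO.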
# [10] = tested on: turtle Estrogen Receptor (ESR1), gene 101933533; assay: ATG_trERa_XSP1: Attagene TRANS-FACTORIAL Multi-Species (XSP1) HepG2 Assay for turtle Estrogen Receptor (ESR1) (AID 2283781)
# How it was run: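 HepG2 cells transiently transfected with GAL4-UAS reporter units and chimeric NR-Gal4 constructs, dosed for 24 h with 3 nM 6-alpha-fluorotestosterone present. Reporter mRNA was quantified by RT-PCR, fluorescent labelling and capillary electrophoresis, with gain of signal fitted relative to DMSO.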
# [11] = tested on: turtle Androgen Receptor (AR), gene 101947425; assay: ATG_trAR_XSP1: Attagene TRANS-FACTORIAL Multi-Species (XSP1) HepG2 Assay for turtle Androgen Receptor (AR) (AID 2283786)
# How it was run: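 HepG2 cells transiently transfected with a turtle AR–GAL4 chimera and GAL4-UAS reporter, co-treated with 3 nM 6-alpha-fluorotestosterone for partial stimulation. Reporter mRNA is quantified at 24 h by RT-PCR and capillary electrophoresis, gain-of-signal versus DMSO.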
# [12] = target: GAL4 Transcription Factor (Internal Marker), GAL4 (gene 855828) (UniProt P04386); assay: ATG_GAL4_XSP1: Attagene TRANS-FACTORIAL Multi-Species (XSP1) HepG2 Assay for GAL4 Transcription Factor (Internal Marker) (AID 2283789)
# How it was run: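 HepG2 cells transiently transfected with multiplexed GAL4-UAS reporter units were exposed for 24 h with 3 nM 6-alpha-fluorotestosterone present. Reporter mRNA was quantified by RT-PCR, FAM labelling, HpaI digestion and capillary electrophoresis; background-control readout, gain-of-signal versus DMSO.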
# [13] = ATG_M_06_XSP1: Attagene TRANS-FACTORIAL Multi-Species (XSP1) HepG2 Assay for M06 Transcription Factor (Internal Marker) (AID 2283790)
# How it was run: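 Transfected HepG2 multi-reporter system treated 24 h in the presence of 3 nM 6-alpha-fluorotestosterone. The M06 internal marker transcript was quantified by RT-PCR with capillary electrophoresis as a background control, and gain of signal was scored versus DMSO.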
# [14] = ATG_M_61_XSP1: Attagene TRANS-FACTORIAL Multi-Species (XSP1) HepG2 Assay for M61 Transcription Factor (Internal Marker) (AID 2283797)
# How it was run: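 HepG2 cells transiently transfected with multiplexed GAL4-driven reporter units, dosed 24 h with 3 nM 6-alpha-fluorotestosterone present. Reporter mRNA quantified by RT-PCR, 6-FAM labelling, HpaI digestion and capillary electrophoresis; internal-marker background control, gain of signal versus DMSO.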
# [15] = ATG_M_19_XSP1: Attagene TRANS-FACTORIAL Multi-Species (XSP1) HepG2 Assay for M19 Transcription Factor (Internal Marker) (AID 2283798)
# How it was run: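 HepG2 cells transiently transfected with multiplexed GAL4-UAS reporter units, dosed 24 h with 3 nM 6-alpha-fluorotestosterone present for partial AR stimulation. Reporter mRNA measured by RT-PCR with capillary electrophoresis; gain-of-signal fitted relative to DMSO.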
# [16] = ATG_M_32_XSP1: Attagene TRANS-FACTORIAL Multi-Species (XSP1) HepG2 Assay for M32 Transcription Factor (Internal Marker) (AID 2283799)
# How it was run: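 HepG2 cells transiently transfected with multi-species TRANS reporter units, dosed 24 h with 3 nM 6-alpha-fluorotestosterone present. Internal-marker reporter mRNA quantified by RT-PCR and capillary electrophoresis; positive-direction fit versus DMSO.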
# [17] = target: mouse Peroxisome Proliferator-activated Receptor gamma (PPARg), Pparg (gene 19016) (UniProt P37238); assay: ATG_mPPARg_XSP1: Attagene TRANS-FACTORIAL Multi-Species (XSP1) HepG2 Assay for mouse Peroxisome Proliferator-activated Receptor gamma (PPARg) (AID 2283802)
# How it was run: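 HepG2 cells transiently transfected with GAL4-UAS reporter units driven by mouse PPARg–GAL4 chimera; 3 nM 6-alpha-fluorotestosterone present. After 24 h dosing, reporter mRNA quantified by RT-PCR, fluorescent labelling and capillary electrophoresis; gain of signal versus DMSO.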
# [18] = target: Nuclear receptor subfamily 1 group I member 2 (Mus musculus) (UniProt O54915); assay: ATG_mPXR_XSP1: Attagene TRANS-FACTORIAL Multi-Species (XSP1) HepG2 Assay for mouse Pregnane X Receptor (PXR) (AID 2283803)
# How it was run: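 Transiently transfected HepG2 cells expressing a receptor-Gal4 chimera drive a GAL4-UAS reporter; 3 nM 6-alpha-fluorotestosterone included. Reporter mRNA read 24 h post-dose by RT-PCR and capillary electrophoresis; gain of signal relative to DMSO.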
# Chain of AR (gene 367) (P10275 whole entry, looked up): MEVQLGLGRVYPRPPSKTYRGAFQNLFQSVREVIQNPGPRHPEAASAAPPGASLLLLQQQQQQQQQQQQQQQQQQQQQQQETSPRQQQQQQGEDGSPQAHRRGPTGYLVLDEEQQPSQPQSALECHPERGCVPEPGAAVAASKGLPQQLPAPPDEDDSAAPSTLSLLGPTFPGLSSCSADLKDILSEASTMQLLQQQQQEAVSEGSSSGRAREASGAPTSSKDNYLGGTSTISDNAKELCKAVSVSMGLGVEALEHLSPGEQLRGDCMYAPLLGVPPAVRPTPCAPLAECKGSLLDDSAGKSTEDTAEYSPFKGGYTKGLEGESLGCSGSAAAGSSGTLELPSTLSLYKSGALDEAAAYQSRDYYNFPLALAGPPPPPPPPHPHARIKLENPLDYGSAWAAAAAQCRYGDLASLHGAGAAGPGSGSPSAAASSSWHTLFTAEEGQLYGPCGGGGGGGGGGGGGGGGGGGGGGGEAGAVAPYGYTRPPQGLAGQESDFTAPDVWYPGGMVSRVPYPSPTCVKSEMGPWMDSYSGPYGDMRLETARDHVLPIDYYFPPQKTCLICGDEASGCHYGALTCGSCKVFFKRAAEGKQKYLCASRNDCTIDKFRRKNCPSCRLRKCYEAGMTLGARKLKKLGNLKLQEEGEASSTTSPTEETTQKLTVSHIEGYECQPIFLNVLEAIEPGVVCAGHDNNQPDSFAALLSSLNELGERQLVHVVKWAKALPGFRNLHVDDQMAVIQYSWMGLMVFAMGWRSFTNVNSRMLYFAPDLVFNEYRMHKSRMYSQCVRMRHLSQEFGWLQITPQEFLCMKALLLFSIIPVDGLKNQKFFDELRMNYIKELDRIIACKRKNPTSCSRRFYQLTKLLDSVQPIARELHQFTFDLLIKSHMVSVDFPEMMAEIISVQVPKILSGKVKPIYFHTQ
# Chain of chicken Estrogen Receptor (ESR1), ESR1 (gene 396099) (P06212 whole entry, looked up, the tested form may be a part): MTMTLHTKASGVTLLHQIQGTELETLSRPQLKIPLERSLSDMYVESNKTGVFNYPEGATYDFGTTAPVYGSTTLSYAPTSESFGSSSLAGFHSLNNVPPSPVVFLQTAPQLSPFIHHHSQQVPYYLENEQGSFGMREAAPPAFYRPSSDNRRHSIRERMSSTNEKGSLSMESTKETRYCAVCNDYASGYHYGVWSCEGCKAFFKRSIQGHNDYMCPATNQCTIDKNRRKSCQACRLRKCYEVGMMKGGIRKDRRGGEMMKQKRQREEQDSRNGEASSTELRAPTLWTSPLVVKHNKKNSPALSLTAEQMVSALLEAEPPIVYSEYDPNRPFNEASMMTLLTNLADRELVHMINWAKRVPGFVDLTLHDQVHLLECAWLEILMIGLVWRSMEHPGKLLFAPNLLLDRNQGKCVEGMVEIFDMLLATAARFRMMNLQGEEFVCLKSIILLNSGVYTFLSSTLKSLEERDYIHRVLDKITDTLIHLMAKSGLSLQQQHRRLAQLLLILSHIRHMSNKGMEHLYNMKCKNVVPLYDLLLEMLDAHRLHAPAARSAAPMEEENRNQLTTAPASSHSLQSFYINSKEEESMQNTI
# Chain of mouse Peroxisome Proliferator-activated Receptor gamma (PPARg), Pparg (gene 19016) (P37238 whole entry, looked up, the tested form may be a part): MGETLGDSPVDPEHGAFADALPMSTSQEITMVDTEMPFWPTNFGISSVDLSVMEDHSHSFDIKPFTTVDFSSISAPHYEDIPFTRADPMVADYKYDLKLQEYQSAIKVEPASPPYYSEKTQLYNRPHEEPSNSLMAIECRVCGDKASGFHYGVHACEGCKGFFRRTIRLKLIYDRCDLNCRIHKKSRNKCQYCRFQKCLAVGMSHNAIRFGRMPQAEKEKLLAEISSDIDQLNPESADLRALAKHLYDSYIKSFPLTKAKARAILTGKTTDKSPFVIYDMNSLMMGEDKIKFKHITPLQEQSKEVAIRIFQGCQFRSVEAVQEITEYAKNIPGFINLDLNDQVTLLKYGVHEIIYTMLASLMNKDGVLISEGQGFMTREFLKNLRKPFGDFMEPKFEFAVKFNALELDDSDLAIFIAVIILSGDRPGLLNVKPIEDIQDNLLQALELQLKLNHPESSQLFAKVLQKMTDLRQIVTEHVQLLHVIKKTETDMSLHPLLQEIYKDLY
# Chain of Nuclear receptor subfamily 1 group I member 2 (Mus musculus) (O54915 whole entry, looked up, the tested form may be a part): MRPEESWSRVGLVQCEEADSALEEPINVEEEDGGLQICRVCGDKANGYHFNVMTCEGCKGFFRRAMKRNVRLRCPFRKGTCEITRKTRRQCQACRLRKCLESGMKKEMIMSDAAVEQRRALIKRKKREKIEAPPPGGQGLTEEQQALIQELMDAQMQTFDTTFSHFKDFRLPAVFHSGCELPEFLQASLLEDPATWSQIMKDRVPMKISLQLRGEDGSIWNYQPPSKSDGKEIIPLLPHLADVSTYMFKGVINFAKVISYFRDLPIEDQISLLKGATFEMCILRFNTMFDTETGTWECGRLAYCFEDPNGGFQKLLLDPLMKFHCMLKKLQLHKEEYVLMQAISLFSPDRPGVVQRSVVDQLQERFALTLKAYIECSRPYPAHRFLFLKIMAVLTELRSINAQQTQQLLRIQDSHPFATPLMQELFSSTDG
# Chain of GAL4 Transcription Factor (Internal Marker), GAL4 (gene 855828) (P04386 whole entry, looked up, the tested form may be a part): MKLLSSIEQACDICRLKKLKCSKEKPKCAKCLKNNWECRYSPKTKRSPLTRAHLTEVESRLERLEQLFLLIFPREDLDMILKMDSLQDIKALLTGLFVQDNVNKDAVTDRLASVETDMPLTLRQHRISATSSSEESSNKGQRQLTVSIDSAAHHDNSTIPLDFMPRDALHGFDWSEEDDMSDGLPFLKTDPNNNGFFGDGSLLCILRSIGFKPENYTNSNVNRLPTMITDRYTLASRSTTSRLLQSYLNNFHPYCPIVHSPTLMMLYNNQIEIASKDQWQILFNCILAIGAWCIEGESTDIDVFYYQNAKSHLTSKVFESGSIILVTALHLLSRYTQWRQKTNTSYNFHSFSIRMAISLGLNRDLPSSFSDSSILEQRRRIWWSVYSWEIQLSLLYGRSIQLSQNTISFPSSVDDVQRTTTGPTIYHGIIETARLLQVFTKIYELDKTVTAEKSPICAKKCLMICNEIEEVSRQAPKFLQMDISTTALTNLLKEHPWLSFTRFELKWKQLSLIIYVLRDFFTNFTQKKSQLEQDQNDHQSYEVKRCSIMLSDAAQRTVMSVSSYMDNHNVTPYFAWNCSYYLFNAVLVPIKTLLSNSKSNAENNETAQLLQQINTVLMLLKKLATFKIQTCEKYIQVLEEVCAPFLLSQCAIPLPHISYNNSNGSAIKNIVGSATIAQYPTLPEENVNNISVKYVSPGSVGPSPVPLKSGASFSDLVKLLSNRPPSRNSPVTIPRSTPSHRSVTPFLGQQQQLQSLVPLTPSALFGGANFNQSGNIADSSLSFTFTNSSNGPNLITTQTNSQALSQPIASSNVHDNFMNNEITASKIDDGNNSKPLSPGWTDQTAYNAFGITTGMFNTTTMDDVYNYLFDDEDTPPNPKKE
# Chain of Estrogen receptor (Homo sapiens) (P03372 whole entry, looked up, the tested form may be a part): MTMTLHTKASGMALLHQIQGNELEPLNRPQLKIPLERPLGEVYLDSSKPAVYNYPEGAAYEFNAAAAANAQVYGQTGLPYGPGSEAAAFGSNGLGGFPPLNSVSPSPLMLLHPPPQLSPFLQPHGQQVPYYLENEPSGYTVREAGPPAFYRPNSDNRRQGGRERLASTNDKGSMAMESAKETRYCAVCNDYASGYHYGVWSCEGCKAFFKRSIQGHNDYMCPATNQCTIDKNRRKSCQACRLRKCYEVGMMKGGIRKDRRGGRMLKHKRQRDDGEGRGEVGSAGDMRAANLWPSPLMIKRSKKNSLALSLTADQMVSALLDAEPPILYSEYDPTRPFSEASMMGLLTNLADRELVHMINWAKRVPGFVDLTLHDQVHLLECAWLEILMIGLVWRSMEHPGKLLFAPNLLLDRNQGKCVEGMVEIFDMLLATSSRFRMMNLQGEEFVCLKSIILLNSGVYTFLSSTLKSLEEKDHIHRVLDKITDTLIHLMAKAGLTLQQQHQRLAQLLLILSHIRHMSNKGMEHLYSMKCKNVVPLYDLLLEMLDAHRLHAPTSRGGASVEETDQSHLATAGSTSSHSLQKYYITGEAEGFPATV
smiles,measurement,setting,value
Nc1cc([N+](=O)[O-])cc(Cl)c1O,outcome,[1],inactive
Nc1cccnc1N,AC50,[1],83.2 µM (active)
COCCC(=O)OC,outcome,[1],inactive
CCCCCCCCCc1ccc(OCCO)cc1,AC50,[2],14.2 µM (active)
same,AC50,[1],35.2 µM (active)
same,AC50,AR (gene 367) [3],16.6 µM (active)
O=c1[nH]cccc1O,AC50,[1],25.7 µM (active)
CCC(Cc1c(I)cc(I)c(N)c1I)C(=O)O (stereo not drawn),outcome,[2],inactive
C#CC(O)CCC (stereo not drawn),outcome,[1],inactive
CCOC(OCC)OCC,outcome,[2],inactive
same,outcome,[1],inactive
CCCCCCCCCCCCC[N+](C)(C)Cc1ccccc1,AC50,[2],3.31 µM (active)
same,AC50,AR (gene 367) [3],4.67 µM (active)
COCCOCCC[Si](C)(O[Si](C)(C)C)O[Si](C)(C)C,outcome,[2],inactive
same,outcome,AR (gene 367) [4],inactive
Oc1ccc(C2(c3ccc(O)c(C4CCCCC4)c3)CCCCC2)cc1C1CCCCC1,AC50,[1],38.9 µM (active)
N#CCCOCCC#N,outcome,[1],inactive
O=C1c2ccccc2C(=O)c2c(Cl)cccc21,outcome,[1],inactive
N#Cc1ccccc1O,outcome,[2],inactive
CCCCCCCC/C=C\CCCCCCCC(=O)OCC(O)CO (stereo not drawn),outcome,[2],inactive
same,AC50,[1],50 µM (active)
same,AC50,AR (gene 367) [4],27.9 µM (active)
same,outcome,AR (gene 367) [3],inactive
CC(C)(C)c1cc(Cc2cc(C(C)(C)C)c(O)c(C(C)(C)C)c2)cc(C(C)(C)C)c1O,outcome,[2],inactive
CCN(CC)c1ccc2c(c1)Oc1cc(N(CC)CC)ccc1C21OC(=O)c2ccccc21,AC50,[1],8.06 µM (active)
CCc1cccc(C)c1N(C(=O)C(=O)O)C(C)COC (stereo not drawn),outcome,[1],inactive
O=C(c1ccccc1)c1ccc(O)cc1O,AC50,[5],1.05 µM (active)
same,AC50,[6],0.652 µM (active)
same,AC50,[7],1.65 µM (active)
same,AC50,[8],1.55 µM (active)
same,AC50,[9],3.15 µM (active)
same,AC50,[10],2.24 µM (active)
same,outcome,[11],inactive
same,outcome,[12],inactive
same,outcome,[13],inactive
same,outcome,[14],inactive
same,outcome,[15],inactive
same,outcome,[16],inactive
same,outcome,[17],inactive
same,outcome,[18],inactive
CCCCOC(=O)C(C)O (stereo not drawn),outcome,[2],inactive
same,outcome,[1],inactive
CCC(=O)OC(C)c1ccccc1 (stereo not drawn),AC50,[1],79.9 µM (active)
